The structures appear in SMILES notation. Hit rate of the full screen: of about 310,000 compounds, about 2,200 (0.71%) showed an effect of 50% or more. Effects have a minus sign here. Only a selection was taken, and strong results are over-represented in it overall.

In the experiment the target is human ether-à-go-go-related gene (hERG) potassium channel (human, UniProt Q12809). Nature of the experiment: primary screen, population patch clamp on CHO cells stably expressing hERG; higher = less effect of the substance.
Sequence of human ether-à-go-go-related gene (hERG) potassium channel (Q12809 whole entry, looked up): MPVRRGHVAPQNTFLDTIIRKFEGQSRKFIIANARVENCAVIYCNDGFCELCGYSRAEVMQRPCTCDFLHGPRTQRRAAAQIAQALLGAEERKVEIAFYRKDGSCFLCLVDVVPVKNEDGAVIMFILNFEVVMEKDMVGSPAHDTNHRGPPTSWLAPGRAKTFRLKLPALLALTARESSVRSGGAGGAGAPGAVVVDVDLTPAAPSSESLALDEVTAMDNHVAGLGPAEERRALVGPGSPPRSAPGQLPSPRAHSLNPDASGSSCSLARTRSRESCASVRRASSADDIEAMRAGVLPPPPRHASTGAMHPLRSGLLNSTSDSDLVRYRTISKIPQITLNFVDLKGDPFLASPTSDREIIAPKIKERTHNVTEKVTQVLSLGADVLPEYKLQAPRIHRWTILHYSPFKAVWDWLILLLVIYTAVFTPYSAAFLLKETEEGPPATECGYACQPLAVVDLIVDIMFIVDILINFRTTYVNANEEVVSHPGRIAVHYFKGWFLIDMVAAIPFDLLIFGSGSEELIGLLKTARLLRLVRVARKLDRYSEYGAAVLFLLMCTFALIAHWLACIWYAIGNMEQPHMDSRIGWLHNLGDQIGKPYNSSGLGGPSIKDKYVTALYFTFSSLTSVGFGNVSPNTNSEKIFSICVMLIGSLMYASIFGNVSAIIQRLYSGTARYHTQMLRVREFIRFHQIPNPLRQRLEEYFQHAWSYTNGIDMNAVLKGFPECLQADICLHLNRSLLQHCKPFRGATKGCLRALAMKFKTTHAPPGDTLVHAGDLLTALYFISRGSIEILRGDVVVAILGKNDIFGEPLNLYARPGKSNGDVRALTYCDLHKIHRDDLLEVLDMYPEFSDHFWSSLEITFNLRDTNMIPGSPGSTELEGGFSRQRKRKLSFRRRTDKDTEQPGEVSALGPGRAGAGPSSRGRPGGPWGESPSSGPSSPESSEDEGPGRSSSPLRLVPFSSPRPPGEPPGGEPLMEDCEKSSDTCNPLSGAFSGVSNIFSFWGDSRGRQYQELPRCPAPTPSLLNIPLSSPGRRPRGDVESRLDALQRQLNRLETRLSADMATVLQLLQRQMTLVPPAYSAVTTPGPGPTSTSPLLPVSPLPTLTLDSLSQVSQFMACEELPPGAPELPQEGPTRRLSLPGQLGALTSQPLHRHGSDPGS
In the case of `COc1ccc(CN2CCN(Cc3ccc(C)cc3)C(CCO)C2)cc1OC` (stereo not drawn), the “hERG current change (%, negative = inhibition) at 1uM” value is reported as -13.3%. On to `CCc1ccc(NC(=O)CSCCN2C(=O)c3ccccc3C2=O)cc1`, for which the “hERG current change (%, negative = inhibition) at 1uM” value is given as -8.99%. The same measure for `CCOc1ccc(CCNC(=O)CN2CCN(Cc3ccccc3F)C2=O)cc1OCC`: -0.385%; for `CCN(CC)S(=O)(=O)c1ccc(/C=C/C(=O)OCC(=O)NNC(=O)c2ccc(OC)cc2)cc1`: 9.94%.

`Cc1cc(-n2cccn2)ccc1CN1CCN(C2CCCC2)C(CCO)C1` (stereo not drawn): the “hERG current change (%, negative = inhibition) at 1uM” value is -54.2%.

As for `CC(=O)Nc1cccc(NC(=O)CSc2ncc(C(=O)Nc3ccc(F)cc3)c(=O)n2C)c1`, the “hERG current change (%, negative = inhibition) at 1uM” value amounted to -3.89%. The same measure for `N/C(Cc1ccccc1Sc1ccccc1)=N\O.O=C(O)/C=C\C(=O)O`: 4.44%; for `O=C(Nc1nc(-c2ccccc2)cs1)c1ccc(N2CCOCC2)c([N+](=O)[O-])c1`: 31.6%. The same measure for `COc1ccc(CN2CCOCCOCCOCCOCCOCC2)cc1`: 7.46%; for `Cc1ccc(C(O)CN2C3=NCCN3c3ccccc32)cc1.Cl` (stereo not drawn): -40.9%. As for `Cc1ccc(-c2nnc3ccc(SCC(=O)NCc4ccco4)nn23)cc1`, the “hERG current change (%, negative = inhibition) at 1uM” value turned out to be 4.96%.

In the case of `Cc1cc(Nc2cccc([N+](=O)[O-])c2)c2ccccc2n1`, the “hERG current change (%, negative = inhibition) at 1uM” value came to -36.7%. With `Cc1ccc(C(=O)N/C(=C\c2ccc(Cl)cc2)C(=O)NCC2CCCO2)cc1` (stereo not drawn) the figure was -38.7%; with `CC(C)[C@H](NS(=O)(=O)c1ccccc1)C(=O)OCn1nnc2ccccc2c1=O`, 4.31%.

As to `CC(C(=O)N1CCCC1)N(c1ccccc1)S(C)(=O)=O` (stereo not drawn), the “hERG current change (%, negative = inhibition) at 1uM” value is on record as 20.3%.

Turning to `COCCN(CC1CCCN(C2Cc3ccccc3C2)C1)C(=O)c1ccc(C(C)=O)cc1` (stereo not drawn), the “hERG current change (%, negative = inhibition) at 1uM” value is -51.9%. With `Cc1cc(Cl)c2oc(C(=O)N3CCN(c4ccncc4)CC3)c(C)c2c1` the figure was -83.6%; with `COc1ccc(CNC(=O)c2cc3c(=O)n4ccccc4nc3n(Cc3cccnc3)c2=N)cc1`, -32.6%; with `COc1ccc(-c2[nH]ncc2CN2CCCC(C(=O)c3ccc(OC)cc3OC)C2)cc1` (stereo not drawn), -47.3%.

Take `O=C(Nc1ccc(Nc2ccccc2)cc1)C(Cl)(Cl)Cl`: the “hERG current change (%, negative = inhibition) at 1uM” value stood at 7.95%. For the compound `O=C(NC1CCCN(Cc2ccc(Cl)cc2)C1)c1c(F)cccc1F` (stereo not drawn), the “hERG current change (%, negative = inhibition) at 1uM” value turned out to be 17.1%. With `CC(C)c1ccc(C(N)=S)cc1` the figure was 7.86%; with `CCOCCCN(C)C1CCN(C(=O)c2oc3ccccc3c2NC(=O)c2ccc([N+](=O)[O-])cc2)CC1`, -85.2%. With `CCOC(=O)c1ccc2c(c1)n(CC)c(C)[n+]2CC.[I-]`, the “hERG current change (%, negative = inhibition) at 1uM” value worked out at 1.24%. Take `CCOC(=O)C1(CCc2ccccc2)CCN(Cc2ccccn2)CC1`: the “hERG current change (%, negative = inhibition) at 1uM” value is -57.1%. As for `CC(=O)c1c(N2CCN(c3ccccc3)CC2)nc(=S)n(-c2ccccc2)c1C`, the “hERG current change (%, negative = inhibition) at 1uM” value is reported as 2.93%. The same measure for `Cc1cc(F)ccc1S(=O)(=O)Nc1ccc(O)c(Sc2ncn[nH]2)c1`: 20.6%; for `CNC(=O)c1cc2c(=O)n3cccc(C)c3nc2n(C(C)C)c1=N`: -82.3%; for `COc1ccc(CN(C)C(=O)c2cc(S(=O)(=O)N3CCCCCC3)ccc2OC)cc1OC`: 4.44%. For `CCN(CC)CCOC(=O)c1ccc(NC(=O)/C=C/c2cccs2)cc1.Cl`, the “hERG current change (%, negative = inhibition) at 1uM” value is -53.5%. With `COc1ccc(CN2CCCC(C(=O)c3ccc(SC)cc3)C2)cc1Cn1cccn1` (stereo not drawn) the figure was -68.5%; with `O=C(c1ccc(OC2CCN(Cc3ccc(C(F)(F)F)cc3)CC2)cc1)N1CCCCC1`, 6.84%; with `COc1cc2c(cc1OC)C(NC(=O)c1ccc(C)cc1)CC2=O` (stereo not drawn), 7.58%. With `O=C(OCCNC(=O)c1ccc2ccccc2n1)c1ccc(F)cc1` the figure was 4.77%; with `N/C(=N\OC(=O)CC1CCCCC1)c1cccc([N+](=O)[O-])c1`, 13.7%.

In the case of `COc1ccccc1-c1nnc2sc(-c3cc4ccccc4o3)nn12`, the “hERG current change (%, negative = inhibition) at 1uM” value is listed as -0.794%.

Turning to `C/C(=N\NC(=O)c1cccc(Br)c1)c1cccc(NC(=O)c2ccc(C)o2)c1`, the “hERG current change (%, negative = inhibition) at 1uM” value was 2.01%. Regarding `Br.N=c1n(CCN2CCCCC2)c2ccccc2n1CC(=O)c1ccc(Cl)c(Cl)c1`, the “hERG current change (%, negative = inhibition) at 1uM” value came to -14.7%. With `C=CCOc1ccccc1CN1CCCCCC1` the figure was 11.6%; with `COc1cccc(NC(=O)CN2C(=O)COc3ccc(Cl)cc32)c1`, 8.19%. The same measure for `CCOc1ccc(C(=O)N2CCC(C(=O)c3ccc4c(c3)OCCO4)CC2)cc1`: -61.5%.

Take `O=C(Cn1nc(C(F)(F)F)cc1C1CC1)Nc1ccccc1F`: the “hERG current change (%, negative = inhibition) at 1uM” value was determined as 16.1%. Turning to `COc1ccc(CN2CCN(C(C)C(=O)N3CCc4ccccc43)CC2)cc1OC` (stereo not drawn), the “hERG current change (%, negative = inhibition) at 1uM” value was -52.3%. For `Cn1c(NC(=O)c2cc(-c3ccc4c(c3)OCO4)nc3ccccc23)cc(=O)n(C)c1=O`, the “hERG current change (%, negative = inhibition) at 1uM” value was determined as 2.87%.

For `CCOC(=O)C1CCN(CC(O)COCc2ccc3c(c2)OCO3)CC1.Cl` (stereo not drawn), the “hERG current change (%, negative = inhibition) at 1uM” value is 1.96%. The same measure for `CCCCCCNC(=O)CC(NS(=O)(=O)c1ccc(NC(C)=O)cc1)C(C)C` (stereo not drawn): -0.978%.

On to `CNC(=O)c1ccccc1NC(=O)c1ccc(C)c(S(=O)(=O)N2CCCCC2)c1`, for which the “hERG current change (%, negative = inhibition) at 1uM” value was -2.21%. Turning to `CC(C)Oc1ccc(C(=O)NC2CCN(Cc3ccccc3)CC2)cc1`, the “hERG current change (%, negative = inhibition) at 1uM” value stood at -21%.

In the case of `O=C(COc1ccc([N+](=O)[O-])cc1)N1CCc2ccccc2C1`, the “hERG current change (%, negative = inhibition) at 1uM” value was -15%. On to `CC(C)Cn1c(SCC(=O)N(C)C2CCS(=O)(=O)C2)nc2cc(Cl)ccc2c1=O` (stereo not drawn), for which the “hERG current change (%, negative = inhibition) at 1uM” value was 4.62%.

Consider `Cc1ccc(Cn2c(SCCN3CCCCC3)nc3c2c(=O)n(C)c(=O)n3C)cc1`, for which the “hERG current change (%, negative = inhibition) at 1uM” value is listed as -67.1%.

As for `CCCNC(=O)COc1coc(CN2CCN(Cc3ccccc3)CC2)cc1=O`, the “hERG current change (%, negative = inhibition) at 1uM” value was found to be 15.2%.

In the case of `CCOc1ccc(CN2CCN(Cc3cnc(-c4ccccc4)s3)CC2CCO)cc1` (stereo not drawn), the “hERG current change (%, negative = inhibition) at 1uM” value is given as -90.1%. Regarding `CCC1(CC)NC(=O)N(CC(=O)Nc2ccc(S(=O)(=O)N3CCOCC3)cc2)C1=O`, the “hERG current change (%, negative = inhibition) at 1uM” value is given as 3.3%. With `Cc1cccc(CN2CCCC(C(=O)c3ccc4c(c3)OCO4)C2)n1` (stereo not drawn) the figure was -16.8%.

With `CSCCC(=O)N(C)CC1CCN(CCc2cccc(C(F)(F)F)c2)CC1`, the “hERG current change (%, negative = inhibition) at 1uM” value is -27.3%. For the compound `Cc1ccc(C(=O)c2coc3ccc(O)c(CN4CCN(C)CC4)c23)cc1`, the “hERG current change (%, negative = inhibition) at 1uM” value was found to be -25.5%. Take `CCCCCn1c(SCC(=O)OCC)nc2cc(C(=O)NCc3ccco3)ccc2c1=O`: the “hERG current change (%, negative = inhibition) at 1uM” value amounted to 12.8%. The same measure for `CN(C)C(=O)CN1CCN(Cc2nc(CC3CC3)no2)CC1`: 7.17%; for `CCCN(CCC)CCCNC(=O)c1cn(-c2ccc(OC)cc2)c(=O)c2ccccc12`: 1.46%.

Regarding `COc1cc(Cl)c(CN2CCCC(CO)(Cc3ccccc3)C2)cc1OC` (stereo not drawn), the “hERG current change (%, negative = inhibition) at 1uM” value came out at -2.72%. Regarding `O=C(COC(=O)Cc1ccsc1)Nc1cccc(Cl)c1`, the “hERG current change (%, negative = inhibition) at 1uM” value is given as 0.601%. With `CCN1C(=O)/C(=C2\C=Cc3cc(C)ccc3N2CC)OC1=S` the figure was 14%; with `CN1CCc2c1nc1ccccc1c2N.O=C(O)c1cc([N+](=O)[O-])ccc1Cl`, 7.96%; with `C=CCN(CC(O)c1cccc([N+](=O)[O-])c1)C(C)CCc1ccccc1.Cl` (stereo not drawn), -9.83%.

`CCCn1c(=N)n(CC(O)c2ccc(C)cc2)c2ccccc21.Cl` (stereo not drawn): the “hERG current change (%, negative = inhibition) at 1uM” value is -14.9%. Take `CC(NC(=O)CCC(=O)N1CCCCCC1)c1ccccc1` (stereo not drawn): the “hERG current change (%, negative = inhibition) at 1uM” value is listed as 16.8%. For the compound `CCOc1ccc(CSC2=NCCN2)cc1Cl.Cl`, the “hERG current change (%, negative = inhibition) at 1uM” value is -4.54%.

Take `COCCCNC(=S)NC1CC2CCCC(C1)N2Cc1cccs1` (stereo not drawn): the “hERG current change (%, negative = inhibition) at 1uM” value was found to be 1.43%. `Cc1cccnc1CN1CCN(Cc2nc(Cc3cccc(F)c3)no2)CC1`: the “hERG current change (%, negative = inhibition) at 1uM” value worked out at 6.2%. With `Cc1cc(N2CCN(c3ccc(C(F)(F)F)cc3[N+](=O)[O-])CC2)c2ccccc2n1` the figure was -64.2%; with `Cc1cccc(C)c1NC(=O)CNC(=O)c1ccc(N2CCCC2)c([N+](=O)[O-])c1`, -2.53%; with `CCN1CCN(CCCNC(=O)CCC(=O)N2CCOc3ccc(Cl)cc32)CC1`, 6.48%. The same measure for `CC(=O)c1ccc(NC(=O)C(C)N(C)CC(=O)Nc2ccccc2Cl)cc1` (stereo not drawn): 14.4%; for `CCCCON1C(=O)c2cccc3cccc(c23)C1=O`: 8.5%; for `CCCCC(c1nnnn1C1CCCC1)N1CCN(C2CCCCC2)CC1` (stereo not drawn): -63.1%. The same measure for `Cc1cc(CN(C)C(=O)c2ccc(OC3CCN(CCc4ccccc4)CC3)cc2)on1`: -77.5%; for `Cc1ccc(C(=O)N/C(=C/c2cccs2)C(=O)NCCCn2ccnc2)cc1`: -50%; for `Cc1ccc(-n2cccn2)c(CN2CCCC(C(=O)c3sccc3C)C2)c1` (stereo not drawn): -82.8%. Consider `O=C(N/C(=C\c1cccc([N+](=O)[O-])c1)C(=O)N1CCOCC1)c1cccc(Br)c1`, for which the “hERG current change (%, negative = inhibition) at 1uM” value stood at 7.37%.

In the case of `S=C1N(c2ccccc2)C(c2ccccc2)N2CCCN12` (stereo not drawn), the “hERG current change (%, negative = inhibition) at 1uM” value was determined as 6.76%.

With `CC1CCCCC1NC(=O)COC(=O)c1ccc(N(C)C)cc1` (stereo not drawn), the “hERG current change (%, negative = inhibition) at 1uM” value was 9.14%. With `COc1ccc(CCC(=O)Nc2ccc(Cn3ccnc3)cc2)cc1` the figure was 10.4%.

In the case of `Cn1c(CCN2CCCCC2)nc2cc(NC(=O)COc3ccc(Cl)cc3)ccc21`, the “hERG current change (%, negative = inhibition) at 1uM” value was -89.6%. As for `CNc1nc(CC(C)=O)ns1`, the “hERG current change (%, negative = inhibition) at 1uM” value amounted to 6.99%. Consider `CC(C)Oc1ccc(CCC(=O)N/N=C/c2ccc3c(c2)OCO3)cc1`, for which the “hERG current change (%, negative = inhibition) at 1uM” value was 16.1%. Turning to `COc1ccccc1C(=O)C1CCCN(C(=O)C2CCCC2)C1` (stereo not drawn), the “hERG current change (%, negative = inhibition) at 1uM” value is 8.68%. With `COc1ccc(S(C)(=O)=O)cc1S(C)(=O)=O` the figure was 12.3%.

As for `CCOC(=O)Nc1nc(C)c(C(=O)N(C)C)s1`, the “hERG current change (%, negative = inhibition) at 1uM” value is -1.49%.

For the compound `Brc1ccc(-c2cnco2)cc1`, the “hERG current change (%, negative = inhibition) at 1uM” value stood at 9.53%.

Source of the values: publication PMC4336329 (PLoS ONE, 2015).
